Measured values: PubChem BioAssay (Tox21)
Several values for one entry are separate records, joined by “and”; a condition that tells them apart may be missing. Identical values can stand only once. Inconclusive results are not listed. Entries that show only a call come without a potency. More than one record can exist for a structure, and the calls need not agree. Activity calls are given as the source filed them. Calls come from the whole dose curve; as a rule, active = well fitted cell-killing curve with a large enough effect in the repeat runs; inconclusive = weak or mixed curves; inactive = no such curve, though single readings can be large or run the other way.

Assay: qHTS assay to identify small molecule agonists of the peroxisome proliferator-activated receptor delta (PPARd) signaling pathway - cell viability counter screen (AID 743211); note: nearly all actives have a fitted effect of over 55% in size
Conditions: PPARd-bla HEK293H viability, CellTiter-Glo luminescence, 17 h; series mostly up to 62.6 µM
From the text: U.S. Tox21 Program National Center for Advancing Translational Sciences [NCATS] NIH Chemical Genomics Center [NCGC] U.S. Environmental Protection Agency [EPA] National Institutes of Environmental Health Sciences [NIEHS] National Toxicology Program [NTP] U.S. Food and Drug Administration [FDA] Tox21 Assay Overview: The peroxisome proliferator-activated receptors (PPARs) are lipid-activated transcription factors of the nuclear receptor superfamily with three distinct subtypes namely PPAR alpha, PPAR delta (PPARd) and PPAR gamma. All these subtypes heterodimerizes with Retinoid X receptor (RXR) and have different physiological functions. […] To identify the compounds that activate PPAR-delta signaling, GeneBLAzer PPAR delta UAS-bla HEK293H cell line (Invitrogen, Carlsbad, CA, USA) containing a beta-lactamase reporter gene under the control of an Upstream Activator Sequence (UAS) was used to screen the Tox21 compound library. The cytotoxicity of the Tox21 compound library against the PPARd-bla cell line was tested in parallel by measuring the cell viability using CellTiter-Glo assay (Promega, Madison, WI) in the same wells.
Tox21 Assay Protocol Summary: PPARd-bla cells were dispensed at 3000 cells/6uL/well in 1536-well black wall/clear bottom plates using a Multidrop Combi (Thermo Fisher Scientific, Waltham, MA) dispenser. After the assay plates were incubated at 37 C and 5% CO2 for 5 h, 23 nL of compounds dissolved in DMSO, positive controls or DMSO only was transferred to the assay plate by a Pintool station (Kalypsys, San Diego, CA). The assay plates were incubated at 37C for 17 h. After 1 uL of LiveBLAzerTM B/G FRET substrate was added using a Bioraptr Flying Reagent Dispenser (FRD) workstation (Beckman Coulter, Indianapolis, IN, USA), the plates were incubated at room temperature for 2 h, and fluorescence intensity was measured by an Envision plate reader (PerkinElmer, Shelton, CT). For cell viability readout that measures cytotoxicity, 3 ul/well of CellTiter-Glo reagent was added into the assay plates using a Bioraptr FRD. After 30 min incubation at room temperature, the luminescence intensity in the plates was measured using a ViewLux plate reader (PerkinElmer).
Potency is the fitted concentration of half-maximal effect.

| SMILES | Potency |
| --- | --- |
| Cc1c(OCC(F)(F)F)ccnc1CS(=O)c1nc2ccccc2[nH]1 (stereo not given) | inactive |
| C=C(C)C(=O)OCCOC(=O)C(=C)C | inactive |
| CCCCOCCOCCO | inactive |
| Cc1ncc[nH]1 | inactive |
| O=C(c1ccc(OCCN2CCCCC2)cc1)c1c(-c2ccc(O)cc2)sc2cc(O)ccc12 | 38.9 µM (active) and 12.3 µM (active) and 26.6 µM (active) |
| CC(C)OC=O | inactive |
| CC(C)CC(C)(O)C#CC(C)(O)CC(C)C (stereo not given) | inactive |
| O=c1oc(=O)c2cc3c(=O)oc(=O)c3cc12 | inactive |
| Cc1ccc(C)c(O)c1C | inactive |
| CCCc1c(OCCCCc2nn[nH]n2)ccc(C(C)=O)c1O | inactive |
| c1ccc2cc(Nc3ccc(Nc4ccc5ccccc5c4)cc3)ccc2c1 | inactive |
| c1ccc2sc(SSN3CCOCC3)nc2c1 | 15.5 µM (active) |
| c1ccc2c(c1)Oc1ccccc1S2 | inactive |
| C=C(C)C1CC=C(C)CC1 (stereo not given) | inactive |
| C[Si](C)(C)O[Si](C)(C)C | inactive |
| O=S(=O)(O)c1ccc(O)cc1 | inactive |
| OC(CCl)CCl | inactive |
| CC(=O)CC/C=C(\C)CCC=C(C)C | inactive |
| CN(C)CCC=C1c2ccccc2CCc2ccccc21 | 43.7 µM (active) and 38.9 µM (active) and 29.8 µM (active) |
| Nc1ccc(Cl)cc1Cl | inactive |

| SMILES | Potency |
| --- | --- |
| CC(=O)c1ccccn1 | inactive |
| O=C(COc1ccc(Cl)cc1)N1CCN(Cc2ccc3c(c2)OCO3)CC1 | inactive |
| CCCCCCCCCCCO | inactive and 43.6 µM (active) |
| CCCCNS(=O)(=O)c1ccccc1 | inactive |
| CCCCC(CC)COP(=O)(OCC(CC)CCCC)OCC(CC)CCCC (stereo not given) | inactive |
| Nc1ncnc2nc[nH]c12 | inactive |
| c1cc(-c2ccncc2)ccn1 | inactive |
| O=C1OC2(c3cc(Br)c(O)c(Br)c3Oc3c2cc(Br)c(O)c3Br)c2c(Cl)c(Cl)c(Cl)c(Cl)c21 | inactive |
| CC(=O)Oc1ccccc1C(=O)Nc1ncc([N+](=O)[O-])s1 | inactive |
| NNc1ccc(C(=O)O)cc1 | inactive |
| CCCCC/C=C/C=C/C=O | inactive |
| Cn1cnc([N+](=O)[O-])c1Sc1ncnc2nc[nH]c12 | inactive |
| O=C1c2cccc(O)c2C(=O)c2c(O)cccc21 | inactive |
| CCCCC(CC)COC(=O)c1ccc(N(C)C)cc1 (stereo not given) | inactive |
| O=C=Nc1ccc(Cc2ccc(N=C=O)cc2)cc1 | inactive |
| O=C(OCc1ccccc1)c1ccccc1O | inactive |
| CC1=CCC(C(C)(C)O)CC1 (stereo not given) | inactive |
| COC(=O)c1ccccc1 | inactive |
| CCC(C)OC(=O)c1ccc(O)cc1 (stereo not given) | inactive |
| CC1=CC2C3CC(C=C3C)C2C1 (stereo not given) | inactive |
